Laboratory results: PubChem BioAssay AID624405 (Broad Institute, 2012)
About 250 (13%) of roughly 1,900 compounds were called active. Inconclusive results (about 4%) are left out.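 The calls were made as follows: active = fitted curve reaches 40% rescue activity at or below the top valid dose, in every test run; inconclusive = test runs disagree, some active and some inactive; inactive = every run misses the threshold or moves the wrong way.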 These entries were drawn from the full list. Entries with a potency or affinity are not part of this list.

assay: rescue of simvastatin-induced ATP loss – cell-based, C2C12 myotubes, ATP luminescence, cherry pick, dose response (AID 624405); details: 48 h, scaled: DMSO wells 0, geranylgeraniol wells 100; series mostly up to 19.5 µM;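 also: myotubes are challenged with simvastatin at 10 µM to lower ATP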

SMILES | outcome
COc1ccc(C#Cc2cnc3c(c2)C(=O)N([C@H](C)CO)C[C@H](C)[C@@H](CN(C)C(=O)Nc2cccc(OC)c2)O3)cc1 | inactive
COc1cc(C(=O)OCCN2CCOCC2)ccc1O | inactive
C[C@@H]1CN([C@@H](C)CO)C(=O)c2cccc(NC(=O)C3CCCCC3)c2O[C@@H]1CN(C)S(=O)(=O)c1ccc(Cl)cc1 | inactive
C[C@H](CO)N1C[C@H](C)[C@H](CN(C)S(C)(=O)=O)OCCCC[C@H](C)Oc2ccc(NS(=O)(=O)c3ccc(F)cc3)cc2C1=O | inactive
COc1ccc(-c2cnc3c(c2)C(=O)N([C@H](C)CO)C[C@H](C)[C@H](CN(C)S(=O)(=O)c2ccc(F)cc2)O3)cc1 | inactive
Cc1[nH]nc2c1C(c1ccsc1)C(C#N)=C(N)O2 (stereo not given) | inactive
OC[C@H]1[C@H]2c3ccccc3NC[C@H]2N1Cc1ccccc1Cl | inactive
CCC(CC)C(=O)Nc1cccc(/C(C)=N/NC(=O)c2ccccc2Cl)c1 | inactive
COc1cc(OC)cc(C(=O)Nc2ccccc2C(=O)N2CCCC2)c1 | inactive
O=C(NCc1ccncc1)Nc1ccccc1Cl | inactive
C[C@@H]1CN([C@@H](C)CO)C(=O)Cc2cc(NS(=O)(=O)c3ccc(Cl)cc3)ccc2O[C@@H]1CN(C)Cc1ccc(C(F)(F)F)cc1 | inactive
C[C@@H]1CN([C@@H](C)CO)C(=O)c2cccc(NS(=O)(=O)c3ccccc3)c2O[C@@H]1CN(C)S(=O)(=O)c1cccs1 | inactive
O=C(Cn1cnc2c(nnn2Cc2ccc(F)cc2)c1=O)NC1CCCC1 | inactive
O=C1c2ccccc2NC(c2cccc(F)c2)N1Cc1ccco1 (stereo not given) | inactive
C[C@H](CO)N1C[C@H](C)[C@@H](CN(C)S(=O)(=O)c2cccs2)OCCCC[C@H](C)Oc2ccc(NC(=O)Nc3ccc(F)cc3)cc2C1=O | inactive
CCc1ccc(C(O)(CC(C)C)C(CN2CCOCC2)c2ccccc2)cc1 (stereo not given) | inactive
N#CC(c1ccc(Cl)cc1)c1ccc(Cl)nn1 (stereo not given) | inactive
Cc1cc(C)n(CC(=O)N2c3ccccc3Sc3ccccc32)n1 | inactive
O=C(COC(=O)Cc1ccccc1F)NCc1ccc(Cl)cc1 | inactive
CCOC(=O)C(C)C1(O)c2ccccc2-c2ncccc21 (stereo not given) | inactive
CN1C[C@H]2[C@@H](c3ccccc31)[C@@H](CO)N2Cc1ccccc1 | inactive
CCOc1ccc(N(CC(=O)NCc2ccco2)S(=O)(=O)c2ccc(OC)c(OC)c2)cc1 | inactive
CC(=O)N1c2ccc(S(=O)(=O)NCCC(=O)NCCc3ccc(C)cc3)cc2CC1C (stereo not given) | inactive
Nc1nnc(-c2ccccc2)c(-c2ccccc2)n1 | inactive
O=S(=O)(NC1=NCCC1)c1ccc(F)cc1 | inactive
